For 26 molecules, Potency results are on record in PubChem BioAssay (NCATS).

The nature of assay [1]: NS1 protein of Zika virus - qHTS assay to identify small molecule inhibitors in human HEK 293 cells (AID 1347053). Further: nearly all actives have a fitted effect of over 55% in size. In short, it runs like this:
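Read-out is a two-antibody TR-FRET for ZIKV NS1, normalized between uninfected cells and infected cells. Compound added 1 h before MR766 infection at MOI 0.5; human HEK 293 cells incubated 24 h, 37 C.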

Assay [2] can be described thus: qHTS of pediatric cancer cell lines to identify multiple opportunities for drug repurposing: Primary screen for TC32 cells (AID 1347089). Further: nearly all actives have a fitted effect of over 60% in size. The procedure, abridged: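 A viability screen of TC32 cells was run over 48 h, with primary MIPE doses spanning 0.78 nM–46 µM and NPC doses 0.59 nM–46 µM. ATP luminescence (CellTiter-Glo) served as the read-out.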
Background: In qHTS, concentration-response curves come from the screen itself.

Assay [3] in a line: qHTS of pediatric cancer cell lines to identify multiple opportunities for drug repurposing: Primary screen for SK-N-MC cells (AID 1347093). In short, it runs like this: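 Metabolically active cells were quantified by ATP-dependent luminescence (CellTiter-Glo, 15 min at room temperature) following 48 h treatment. Cells had been plated at 500-1,000 per well and settled for 5 h beforehand.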

Assay [4] in a line: qHTS of pediatric cancer cell lines to identify multiple opportunities for drug repurposing: Primary screen for NB-EBc1 cells (AID 1347095). The procedure, abridged:
(§1)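 Viability was measured as metabolically active cells after 48 hours of treatment, read by CellTiter-Glo luminescence. Compounds were tested at multiple final concentrations, giving concentration-response curves.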

Assay [5] in a line: qHTS of pediatric cancer cell lines to identify multiple opportunities for drug repurposing: Primary screen for U-2 OS cells (AID 1347096). Further: nearly all actives have a fitted effect of over 50% in size. In short, it runs like this: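 Cells (500-1,000/well) in growth media were settled 5 h at 37 degrees C, then given compounds for 48 h. Viability was read as CellTiter-Glo luminescence. Primary runs used MIPE at 11 points (0.78 nM-46 µM) and NPC at 8 points (0.59 nM-46 µM); follow-ups used 11 points.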

Assay [6] is described as follows: qHTS of pediatric cancer cell lines to identify multiple opportunities for drug repurposing: Primary screen for SK-N-SH cells (AID 1347098). Further: nearly all actives have a fitted effect of over 65% in size. In short, it runs like this:
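Cells (500-1,000/well) rested 5 h, then received compounds for 48 h; metabolically active cells were measured by CellTiter-Glo luminescence. Final concentrations spanned up to 46 µM (MIPE, 11-point) or 0.59 nM-46 µM (NPC, 8-point) in primary screens, 11-point in follow-ups.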

Assay [7] in a line: qHTS of pediatric cancer cell lines to identify multiple opportunities for drug repurposing: Primary screen for DAOY cells (AID 1347090). Further: nearly all actives have a fitted effect of over 55% in size. In short, it runs like this: (§2)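 Eight- or eleven-point concentration series, 48 h treatment at 37 degrees C in growth media; readout CellTiter-Glo luminescence. Potency and efficacy were taken from the concentration-response curves.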
The nature of assay [8]: qHTS of pediatric cancer cell lines to identify multiple opportunities for drug repurposing: Primary screen for BT-37 cells (AID 1347094). In short, it runs like this: as §1
Assay [9] is described as follows: qHTS of pediatric cancer cell lines to identify multiple opportunities for drug repurposing: Primary screen for A673 cells (AID 1347092). Further: nearly all actives have a fitted effect of over 45% in size. In short, it runs like this:
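Titration-based qHTS on A673 cells: MIPE compounds spanned 11 points (0.78 nM to 46 µM final), NPC compounds 8 points (0.59 nM to 46 µM final). Viability after 48 h was measured by ATP luminescence.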

Assay [10] in a line: qHTS of pediatric cancer cell lines to identify multiple opportunities for drug repurposing: Primary screen for SJ-GBM2 cells (AID 1347091). The procedure, abridged:
as §2

Assay [11] can be described thus: qHTS of pediatric cancer cell lines to identify multiple opportunities for drug repurposing: Primary screen for Saos-2 cells (AID 1347097). Further: nearly all actives have a fitted effect of over 40% in size. In short, it runs like this:
as §1

Inconclusive results are not listed. Active and inactive are the calls of the source. The call rests on the fitted dose curve; in most records, active means well fitted curve in the direction sought with a large enough effect; inconclusive means small, poorly fitted or top-dose-only effect, or another doubt; inactive means no such curve, though single readings can be large; an effect the other way counts as inactive or inconclusive.
Potency means the concentration at half of the fitted maximal effect.

For the molecule `O=[N+]([O-])c1ccc(Nc2ccccc2-c2ccccc2)c2nonc12`, the Potency result in assay [1], in assay [2], in [5] and in assay [6] was “inactive” each time. Further, the Potency was 29.6 µM (active) in assay [3] and 23.5 µM (active) in assay [4].

For `Fc1ccc(C(c2ccc(F)cc2)N2CCN(CC=Cc3ccccc3)CC2)cc1`, the Potency result in [1], in assay [7], in assay [8], in assay [5] and in assay [6] was “inactive” each time.

Turning to `CN1CCN(c2ncc(-c3cc(Cl)cc(Cl)c3Cl)c(N)n2)CC1`, the Potency result in [1], in assay [2], in assay [7] and in [5] was “inactive” each time. Moreover, the Potency is 2.35 µM (active) in assay [9], 10.5 µM (active) in assay [3], 3.06 µM (active) in assay [8] and 21.5 µM (active) in assay [6].

Turning to `OC(c1cc(C(F)(F)F)nc2c(C(F)(F)F)cccc12)C1CCCCN1` (configuration not stated), the Potency was 10.5 µM (active) in assay [1], 18.7 µM (active) in [9] and 34.1 µM (active) in assay [6]. Also, the Potency result in assay [2], in assay [7] and in assay [4] was “inactive” throughout.

Consider `NC(=O)c1noc([C@H](CCCC2CCCCC2)CC(=O)NO)n1`, for which the Potency in assay [1] is 13.2 µM (active); in [9], 9.35 µM (active); in assay [8], 21.7 µM (active); in [4], 20.9 µM (active). Also, the Potency result in [2] is “inactive”.

Regarding `CCC[C@H](N[C@@H](C)C(=O)N1[C@@H]2CCCC[C@H]2C[C@H]1C(=O)O)C(=O)OCC`, the Potency result in assay [1], in assay [2], in assay [7] and in assay [5] was “inactive” each time. Besides, in assay [3], the Potency is 3.32 µM (active).

In the case of `CCC[C@H](Nc1nc(-c2ccc(NC(=O)NCC)c(OC)c2)ncc1C)c1cccnc1`, the Potency in assay [1] is 0.0093 µM (active); in assay [2], 0.093 µM (active); in [10] it was 0.0105 µM (active); in assay [9], 0.0187 µM (active); in assay [8], 0.0137 µM (active); in assay [4], 0.0066 µM (active).

As to `Cc1[nH]c(C=C2C(=O)Nc3ccc(S(=O)(=O)N(C)c4cccc(Cl)c4)cc32)c(C)c1C(=O)N1CCN(C)CC1`, in [1], the Potency result was “inactive”. Further, the Potency in [7] is 23.5 µM (active); in assay [10] it was 2.09 µM (active); in assay [9] it was 23.5 µM (active); in assay [3], 11.8 µM (active); in assay [8] it was 24.3 µM (active); in assay [4] it was 14.8 µM (active). The Potency in assay [5] was 18.7 µM (active); in [11], 18.7 µM (active); in assay [6], 30.4 µM (active).

Consider `CN1CCC[C@H]1CCO[C@](C)(c1ccccc1)c1ccc(Cl)cc1`, for which the Potency entry in assay [1], in assay [2], in assay [10], in assay [4] and in [5] was “inactive” in each case. Further, the values for the Potency in [3] and in assay [6] were 20.9 µM (active) and 30.4 µM (active), respectively.

In the case of `N#CC1(c2cccc(C(=O)Nc3cc(Oc4ccc5nc(NC(=O)C6CC6)sc5n4)ccc3F)c2Cl)CC1`, the Potency in assay [1] is 2.35 µM (active). Moreover, the Potency entry in assay [2] and in [10] was “inactive” each time.

Consider `COc1ccc2cc1Oc1ccc(cc1)C[C@H]1c3cc(c(OC)cc3CCN1C)Oc1c(OC)c(OC)cc3c1[C@H](C2)N(C)CC3`, for which the Potency entry in assay [1] and in assay [5] was “inactive” each time. For the same molecule, the Potency in assay [7] was 18.7 µM (active); in assay [9], 23.5 µM (active); in [3], 23.5 µM (active); in [11], 29.6 µM (active).

Regarding `CC=C(C(=CC)c1ccc(O)cc1)c1ccc(O)cc1`, the Potency entry in assay [1], in assay [2] and in assay [5] was “inactive” in each case. The Potency in assay [10] was 20.9 µM (active); in assay [9], 23.5 µM (active); in assay [3], 11.8 µM (active); in assay [11] it was 18.7 µM (active).

As for `COc1cc([C@@H]2c3cc4c(cc3[C@@H](O[C@@H]3O[C@@H]5CO[C@@H](C)O[C@@H]5[C@H](O)[C@@H]3O)[C@H]3COC(=O)[C@H]23)OCO4)cc(OC)c1O`, the Potency in assay [1] is 1.18 µM (active); in [2] it was 1.04 µM (active); in assay [10] it was 0.59 µM (active); in [9], 1.48 µM (active); in assay [8], 0.485 µM (active); in assay [4] it was 0.187 µM (active). Moreover, the Potency in assay [11] is 3.32 µM (active).

As for `Nc1ncnc2c1c(-c1cccc(OCc3ccccc3)c1)cn2C1CC(CN2CCC2)C1` (configuration not stated), the Potency result in assay [1], in assay [7], in assay [8] and in assay [5] was “inactive” each time. The Potency in [2] was 9.3 µM (active); in assay [4] it was 10.5 µM (active); in assay [11] it was 3.32 µM (active).

Regarding `Cc1csc(-c2nnc(Nc3ccc(Oc4ncccc4-c4ccnc(N)n4)cc3)c3ccccc23)c1`, the Potency entry in [1] and in assay [5] was “inactive” each time. The results for the Potency in assay [10], in assay [9] and in [3] were 0.003 µM (active), 14.8 µM (active) and 0.0037 µM (active), respectively.

`COc1cc2nc(-c3cc(F)ccc3O)nc(N[C@@H]3CNC[C@@H]3C(C)(C)O)c2cc1OC`: the Potency in assay [1] was 9.35 µM (active); in assay [10] it was 23.5 µM (active); in assay [9] it was 7.43 µM (active); in assay [8], 27.3 µM (active); in [11], 9.35 µM (active); in assay [6], 30.4 µM (active).

As to `COc1ccc2nc3cc(Cl)ccc3c(Nc3cc(CN4CCCC4)c(O)c(CN4CCCC4)c3)c2n1`, the Potency result in [1], in [2], in assay [7] and in [5] was “inactive” in each case.

In the case of `CC(=O)OCC(=O)[C@@]12OC(C)(C)O[C@H]1C[C@H]1[C@@H]3C[C@H](F)C4=CC(=O)C=C[C@]4(C)[C@@]3(F)[C@@H](O)C[C@@]12C`, the Potency result in assay [1], in assay [2], in [10], in assay [9], in [8] and in assay [4] was “inactive” throughout. The Potency entry in assay [5] and in [6] was “inactive” throughout.

Turning to `O=C(Nc1ncc(SCCN2CCCC2)s1)[C@]1(c2ccc(S(=O)(=O)C3CC3)cc2)C[C@@H]1C1CCCCC1`, the Potency entry in assay [2] and in [6] was “inactive” in each case. The Potency in assay [9] was 18.7 µM (active); in [3], 20.9 µM (active); in [8] it was 30.6 µM (active); in assay [4] it was 26.4 µM (active); in assay [5], 23.5 µM (active); in assay [11], 33.2 µM (active).

For `CN(C)S(=O)(=O)c1ccc2c(c1)C(=Cc1cc3c([nH]1)CCCC3)C(=O)N2`, the Potency result in [1] is “inactive”. The Potency is 3.72 µM (active) in [3] and 3.83 µM (active) in assay [6].

In the case of `O=C(Nc1cccc(C(F)(F)F)c1)Nc1cc(S(=O)(=O)NC2CC2)ccc1-c1ccsc1`, the Potency entry in [2], in [5] and in [6] was “inactive” each time. The Potency was 26.4 µM (active) in [10], 23.5 µM (active) in [4] and 29.6 µM (active) in assay [11].

Consider `O=C(C=Cc1ccc(O)cc1)c1ccc(O)cc1O`, for which, in assay [2], the Potency entry is “inactive”. Also, the Potency was 18.7 µM (active) in [9], 37.2 µM (active) in assay [3], 18.7 µM (active) in assay [11] and 6.07 µM (active) in assay [6].

Take `CC[C@@H]([C@H](C)O)n1ncn(-c2ccc(N3CCN(c4ccc(OCC5CO[C@@](Cn6cncn6)(c6ccc(F)cc6F)C5)cc4)CC3)cc2)c1=O` (some centres not stated): the Potency entry in assay [2], in assay [5] and in [6] was “inactive” in each case. For the same molecule, the Potency in assay [10] is 18.7 µM (active); in assay [9] it was 18.7 µM (active); in assay [3], 16.6 µM (active); in assay [4] it was 20.9 µM (active).

In the case of `C=C1[C@H](n2cnc3c(=O)[nH]c(N)nc32)C[C@H](O)[C@H]1CO`, the Potency result in [1], in assay [5] and in assay [6] was “inactive” in each case. For the same molecule, the Potency is 0.0235 µM (active) in assay [10], 0.0187 µM (active) in assay [3], 21.7 µM (active) in assay [8] and 2.09 µM (active) in [4].

`CCC(C)SSc1ncc[nH]1` (configuration not stated): the Potency result in [2] and in assay [5] was “inactive” each time. Besides, the Potency in [10] is 20.9 µM (active); in [9], 18.7 µM (active); in [3] it was 3.72 µM (active); in assay [4], 5.9 µM (active).

On to `CCOC(=O)c1c(CSc2ccccc2)n(C)c2cc(Br)c(O)c(CN(C)C)c12`, for which the Potency result in assay [2], in [7], in assay [9] and in [4] was “inactive” in each case.
